Inconclusive results are not listed. Values without a mark were called inactive. The source made the active and inactive calls. Calls follow the shape of the dose curve; as a rule, active = well fitted cell-killing curve with a large enough effect in the repeat runs; inconclusive = weak or mixed curves, or effect the other way; inactive = flat fitted curve, though single readings scatter.
test: qHTS RealTime-Glo MT Cell Viability Assay in HepG2 cells - 0 hour (AID 1224889); conditions: RealTime-Glo luminescence; series mostly up to 76.8 µM; activity change, negative = cytotoxicity: at the top concentration; also: nearly all actives have a fitted effect of over 50% in size
From the text: U.S. Tox21 Program National Center for Advancing Translational Sciences [NCATS] NIH Chemical Genomics Center [NCGC] U.S. Environmental Protection Agency [EPA] National Institutes of Environmental Health Sciences [NIEHS] National Toxicology Program [NTP] U.S. Food and Drug Administration [FDA] Tox21 Assay Overview: Measure of cell viability is critical in the cell-base assay. Analysis of cell viability is necessary for the characterization of cell responses to cytotoxic drugs and environmental stress. A RealTime-Glo MT Cell Viability Assay to monitor cell viability in real time of continues cell culture during 40 hours of compound treatment was used to screen Tox21 10K library compounds in HepG2 cells. The RealTime-Glo MT Cell Viability Assay is a nonlytic, homogeneous, bioluminescent method to measure cell viability in real time using a simple, plate-based method. The assay involves adding NanoLuc luciferase and a cell-permeant prosubstrate to cells in culture. Viable cells reduce the proprietary prosubstrate to generate a substrate for NanoLuc luciferase. This substrate diffuses from cells into the surrounding culture medium, where it is rapidly used by the NanoLuc Enzyme to produce a luminescent signal. The signal correlates with the number of viable cells, making the assay well suited for cytotoxicity studies.
Tox21 Assay Protocol Summary: The mixture of HepG2 cell suspension and reagents were dispensed at 600cells/6 ul/well in 1536-well tissue culture treated black solid bottom plates using a Multidrop dispenser. After the assay plates were incubated at a 37 C/5% CO2 incubator for 5 hours, 23 nL of compounds dissolved in DMSO, positive and negative controls was transferred to the assay plate by a pintool work station. The plates were incubated at 37 C for 40 hours. The luminescence intensity were measured at 0h, 8h, 16h, 24h, 32h and 40h time points using ViewLux plate reader during compound treatment.
% is scaled to controls: 0 for no effect and ±100 for the full control effect.

Question: Which “activity change, negative = cytotoxicity” value does the source give for COC(=O)C1(O)c2ccccc2-c2ccccc21 here?
Answer: The value was 3.83%.

Question: Which “activity change, negative = cytotoxicity” value does the source give for Clc1ccc2ccccc2c1 here?
Answer: Its value is 1.67%.

Question: Which outcome does the source give for O=[N+]([O-])/C=C/c1ccccc1 here?
Answer: The outcome was “inactive”.

Question: With O=C(N[C@H]1CN2CCC1CC2)c1ccc2c(c1)OCCO2 as the compound, how does the “activity change, negative = cytotoxicity” value read?
Answer: Its value is 0.217%.

Question: For CC(C)(C#N)C(C)(C)C#N, which “activity change, negative = cytotoxicity” value is on record?
Answer: Its value is -0.42%.

Question: Which outcome does the source give for Nc1ccccc1C(=O)OCCc1ccccc1 here?
Answer: The outcome was “inactive”.

Question: For CCCCCCCCn1sccc1=O, which outcome is on record?
Answer: Its outcome is “inactive”.

Question: Which “activity change, negative = cytotoxicity” value does the source give for CCCC[N+]1(C)[C@@H]2CC(OC(=O)[C@H](CO)c3ccccc3)C[C@H]1[C@@H]1O[C@@H]12 (stereo not given in full) here?
Answer: Its value is 15% [at 35.3 µM].

Question: For CC(C)c1ccc(NC(=O)N(C)C)cc1, which “activity change, negative = cytotoxicity” value is on record?
Answer: The value was -0.228%.

Question: With Nc1cccc2ccccc12 as the compound, how does the outcome read?
Answer: Its outcome is “inactive”.

Question: For CCCC[P+](CC)(CCCC)CCCC (tested in a mixture with another compound), which “activity change, negative = cytotoxicity” value is on record?
Answer: The value was 4.41%.

Question: With N#CC(C#N)=C(C#N)C#N as the compound, how does the “activity change, negative = cytotoxicity” value read?
Answer: Its value is 3.12%.

Question: For COC(=O)Cc1ccccc1, which “activity change, negative = cytotoxicity” value is on record?
Answer: The value was -1.28%.

Question: With C1CCNCC1 as the compound, how does the “activity change, negative = cytotoxicity” value read?
Answer: Its value is 1.85%.

Question: For NC(=S)c1c(Cl)cccc1Cl, which “activity change, negative = cytotoxicity” value is on record?
Answer: The value was -5.14%.

Question: With C[N+](C)(C)CCOC(=O)C(O)(c1ccccc1)c1ccccc1 as the compound, how does the “activity change, negative = cytotoxicity” value read?
Answer: Its value is -6.62% [at 35.3 µM].

Question: Which outcome does the source give for O=C1c2ccccc2C(=O)N1SC(Cl)(Cl)Cl here?
Answer: Its outcome is “inactive”.

Question: For O=C([O-])c1ccccn1.O=C([O-])c1ccccn1.O=C([O-])c1ccccn1.[Cr+3], which “activity change, negative = cytotoxicity” value is on record?
Answer: The value was -4.29%.

Question: Which “activity change, negative = cytotoxicity” value does the source give for CC(O)CN1CCN(CC(=O)[O-])CCN(CC(=O)[O-])CCN(CC(=O)[O-])CC1.[Gd+3] (stereo not given) here?
Answer: The value was -3.93% [at 35.3 µM].

Question: For C=CC(C)(CCC=C(C)C)OC(=O)c1ccccc1N (stereo not given), which “activity change, negative = cytotoxicity” value is on record?
Answer: Its value is -0.194%.

Question: With O=C(N/N=C/c1ccc([N+](=O)[O-])o1)c1cc([N+](=O)[O-])cc([N+](=O)[O-])c1O as the compound, how does the “activity change, negative = cytotoxicity” value read?
Answer: Its value is -28.8% [at 35.3 µM].

Question: With C=CCc1ccccc1O as the compound, how does the “activity change, negative = cytotoxicity” value read?
Answer: The value was 6.54%.

Question: With O=C=NC1CCCCC1 as the compound, how does the “activity change, negative = cytotoxicity” value read?
Answer: Its value is -0.935%.

Question: For CCN(C(C)=O)c1cccc(-c2ccnc3c(C#N)cnn23)c1, which “activity change, negative = cytotoxicity” value is on record?
Answer: The value was 2.77% [at 35.3 µM].

Question: Which “activity change, negative = cytotoxicity” value does the source give for O=[N+]([O-])c1cc(Cl)c(Cl)cc1Cl here?
Answer: The value was 0.209%.

Question: For O=S(=O)(c1ccccc1)c1ccccc1, which “activity change, negative = cytotoxicity” value is on record?
Answer: The value was -13.4%.

Question: With CCCCC(CC)CO[N+](=O)[O-] (stereo not given) as the compound, how does the “activity change, negative = cytotoxicity” value read?
Answer: The value was -0.475%.

Question: Which “activity change, negative = cytotoxicity” value does the source give for CN1CC[C@]23c4c5ccc(O)c4O[C@H]2[C@@H](O)C=C[C@H]3[C@H]1C5 here?
Answer: The value was -0.754%.

Question: For Oc1cccc(Cl)c1, which “activity change, negative = cytotoxicity” value is on record?
Answer: The value was 0.0859%.

Question: For CCOP(=S)(OCC)SCSc1cc(Cl)ccc1Cl, which “activity change, negative = cytotoxicity” value is on record?
Answer: The value was 8.85%.

Question: Which “activity change, negative = cytotoxicity” value does the source give for O=C(O)c1cc(Cl)ccc1Cl here?
Answer: The value was -5.85%.

Question: With c1ccc2sc(SNC3CCCCC3)nc2c1 as the compound, how does the outcome read?
Answer: Its outcome is “inactive”.

Question: With Clc1ccc(Cl)c(Cl)c1 as the compound, how does the outcome read?
Answer: The outcome was “inactive”.

Question: For C=CCc1ccc(OC(=O)Cc2ccccc2)c(OC)c1, which “activity change, negative = cytotoxicity” value is on record?
Answer: Its value is -1.74%.

Question: For CCC(C)Cl (stereo not given), which “activity change, negative = cytotoxicity” value is on record?
Answer: Its value is 0.945%.

Question: For CC(C)OC(=O)Cc1ccccc1, which “activity change, negative = cytotoxicity” value is on record?
Answer: The value was -3.45%.

Question: With Clc1ccccc1 as the compound, how does the “activity change, negative = cytotoxicity” value read?
Answer: The value was 8.38%.

Question: Which outcome does the source give for CCCN(CCC)c1c([N+](=O)[O-])cc(C(C)C)cc1[N+](=O)[O-] here?
Answer: The outcome was “inactive”.

Question: With CCCCCCCCP(=O)(O)O as the compound, how does the “activity change, negative = cytotoxicity” value read?
Answer: Its value is -2.34%.

Question: Which “activity change, negative = cytotoxicity” value does the source give for COc1ccccc1N1CCNCC1 here?
Answer: The value was 9.63% [at 35.3 µM].
